Screening data as filed in PubChem BioAssay.
Only some compounds are listed: those with a hit (about 1.4% of all), similar ones and a draw of the others.
HTR5A ag ctr = HTR5A agonists in luminescence cell assay, primary screen, counter-screen for OPRM1-OPRD1 heterodimer agonist project, full-deck HTS. 0.61% of 340,000 active. cell-based. AID 504692, 2011. 5-hydroxytryptamine receptor 5A (Homo sapiens), P47898. activation, % at 9.3 µM; in the data active = activation mostly above about 9.5%, no sharp cut-off; inactive = mostly below about 7.6%;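 note: 0% = cells with vehicle only and 100% = reference agonist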
MOR-DOR ag-1 = agonists of OPRM1-OPRD1 heterodimerization, primary screen, cell-based, luminescence. AID 504326, 2011. activation, % at 9.3 µM. 0.3% of 340,000 active. cells. Mu-type opioid receptor (Homo sapiens) + Delta-type opioid receptor (Homo sapiens), …;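 note: 0% = vehicle-treated cells and 100% = reference agonist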
OPRM1-OPRD1 inv = inverse agonists of MOR-DOR heterodimerization, primary screen, cell-based, luminescence; Mu-type opioid receptor (Homo sapiens) + Delta-type opioid receptor (Homo sapiens), …; cell-based MOR-DOR heterodimer luminescence, inverse agonism; inhibition, % at 9.3 µM; 0.21% of 340,000 active; in the data active = inhibition above about 22%, passing the limit was not always enough;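 note: 0% = cells with DMSO and 100% = wells without cells with DMSO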
MIN6 prolif = inducers of MIN6 beta-cell proliferation, primary screen, ATP luminescence, uHTS | AID 2380, 2010 | 0.29% of 330,000 active | MIN6 cells proliferation, ATPlite luminescence, 48 h; cells starved in 0.2% serum; 100% = growth in 10% serum | proliferation, % at 10 µM;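 active = compounds whose signal lies at least 3.5 SD above the mean of all wells on their plate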;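 note: 0% = DMSO-treated cells in low-serum medium and 100% = 10% serum control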
HTR5A inv ag = HTR5A inverse agonists in luminescence cell assay, primary screen, counter-screen for OPRM1-OPRD1 heterodimer inverse agonist project, full-deck HTS. 5-hydroxytryptamine receptor 5A (Homo sapiens), P47898. HTR5A cell line, inverse agonism. inhibition, % at 9.3 µM. 0.083% of 340,000 active; in the data active = inhibition mostly above about 23%, no sharp cut-off; inactive = mostly below about 18%;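 note: 0% = cells with DMSO and 100% = no-cell wells with DMSO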
pCIP destab = p/CIP-EGFP fusion destabilizers, primary screen, fluorescence, F442A cells. Q05BA5. 16 h. decrease of EGFP signal, % at 10 µM. 0.01% of 290,000 active. AID 1984, 2009;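 active = EGFP signal decrease of at least 30% at 10 µM or well 3 SD below plate mean, unless failing retest; inactive = the rest, including hits failing retest or dose response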
MOR-DOR ag-2 = OPRM1-OPRD1 heterodimerization promoters, counter-screen for HTR5A agonist project, cell-based, luminescence. shares compounds with HTR5A ag ctr. U2OS counter-screen cells, complementation luminescence, 3 h. activation, % at 9.3 µM. 13% of 800 active
HTR5A ag conf = HTR5A agonists, retest of hits, confirmation, cell-based, luminescence. shares compounds with HTR5A ag ctr. HTR5A agonist cell assay. activation, % at 9.3 µM. 17% of 800 active. AID 504915, 2011; in the data active = activation above about 17%;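 note: 0% = cells with vehicle only and 100% = full reference agonist response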
* hit, by the source's call; . = no result shown. Cut-off read from the data, not from the text of the source, unless noted: active = activation above about 18%; inactive = the rest.

SMILES | HTR5A ag ctr | MOR-DOR ag-1 | OPRM1-OPRD1 inv | MIN6 prolif | HTR5A inv ag | pCIP destab | MOR-DOR ag-2 | HTR5A ag conf
CCCNc1nc(-c2ccccc2)c(C(=O)OCC)cc1C#N | -2.2 | 5.0 | -21.2 | -4.2 | -7.0 | 0.0 | . | .
Cc1nc(NC(=O)COc2ccccc2)sc1C(=O)Nc1cccc(Cl)c1 | 17.6* | 3.2 | -16.2 | -5.0 | -45.8 | 6.8 | 4.4 | 4.3
Cc1nc(NC(=O)c2cc3ccccc3o2)ccc1Br | 21.5* | 0.9 | -4.7 | 4.2 | -51.8 | 2.6 | 3.6 | 0.4
C=CCN(Cc1cccs1)C(=O)COc1ccc2c(c1)OCO2 | -7.1 | -0.9 | 3.6 | -0.6 | 16.6 | . | . | .
CC(C)(C)c1ccc(C(=O)Nc2nnc(Cc3c[nH]c4ccccc34)s2)cc1 | 21.0* | 8.1 | -43.2 | -1.7 | -53.0 | -5.0 | 0.5 | 0.6
Cn1cc(/C=C(\NC(=O)c2ccccc2Cl)C(=O)N2CCOCC2)c2ccccc21 | -5.3 | -1.9 | 10.3 | -1.7 | 1.3 | 3.5 | . | .
O=C(O)c1nccnc1C(=O)NCCc1c[nH]c2ccccc12 | 15.9* | -3.4 | 17.9 | -0.6 | -5.3 | -3.8 | -0.1 | 11.8
O=C(Nc1nc(-c2cccs2)cs1)c1ccc(S(=O)(=O)N2CCCCC2)cc1 | 19.2* | 0.2 | -0.9 | -3.8 | -53.6 | -24.2 | -0.8 | -7.1
CCc1nc2oc3ccccc3c(=O)c2c(=O)n1-c1ccccc1 | 14.4* | -4.1 | 20.7 | 3.0 | -3.5 | -13.6 | -2.1 | -3.3
O=C(Oc1c(Cl)cc(Cl)c2cccnc12)c1ccco1 | 26.1* | 4.5 | -26.4 | -4.5 | -0.1 | -9.6 | 4.0 | 0.3
COc1cc(NC(=O)COc2ccccc2Cl)ccc1NC(=O)c1cccs1 | 7.9 | 4.0 | -32.9 | -0.4 | -17.6 | -3.1 | . | .
CC(=O)Nc1ccc(S(=O)(=O)NC2(C(F)(F)F)NC(=O)N(C3CCCC3)C2=O)cc1 (stereo unspecified) | -4.6 | 0.8 | -3.8 | 0.7 | 7.0 | 3.7 | . | .
N#CC(=C1C=CC(=NO)C(Cl)=C1)c1ccc(Cl)cc1 | 0.2 | -2.0 | 8.7 | . | -0.7 | . | . | .
CN(c1ccccc1)S(=O)(=O)c1cccc(C(=O)NCCc2c[nH]c3ccccc23)c1 | 26.7* | -1.6 | 8.3 | -5.4 | -72.9 | . | 57.0* | 0.6
CCCCCCSc1ccc([C@@H]2[C@H]3C(=O)N(CC)C(=O)[C@H]3[C@]3(C(=O)OC)CCCCN23)cc1OC | -1.1 | 0.0 | -0.2 | -6.2 | -0.9 | . | . | .
COc1ccc2[nH]c3c(c2c1)CCNC3(C)CCc1ccc(Cl)nc1 (stereo unspecified) | 20.8* | -0.8 | 4.8 | -2.2 | -80.7 | -5.6 | 2.3 | 33.8*
O=C(Oc1c(Cl)cc(Cl)c2cccnc12)c1cccs1 | 17.2* | 5.6 | -29.0 | -6.0 | 10.6 | 1.6 | 8.2 | -1.5
CCN(CC)C(=O)[C@H]1CC(CC(=O)NCC23CC4CC(CC(C4)C2)C3)C(=O)N2CCc3c([nH]c4ccc(OC)cc34)[C@]12C (stereo partly specified) | 3.1 | -1.5 | 7.5 | . | -10.7 | . | . | .
CCOc1ccc(S(=O)(=O)N2CN3CCN(C3)C2)cc1 | 2.2 | -1.7 | 9.5 | -4.3 | -14.3 | -5.4 | . | .
CON(c1nc(Cl)nc(N(C)C)n1)S(=O)(=O)c1ccc(C)cc1 | 3.3 | -3.0 | 14.1 | -2.5 | -11.9 | 0.5 | . | .
O=C(NC1=NCCS1)c1cccc(S(=O)(=O)N2CCOCC2)c1 | -1.3 | -0.9 | 3.5 | 4.9 | 3.3 | . | . | .
COc1ccc(OC)c(C2SCCN2S(=O)(=O)c2cccc(C(F)(F)F)c2)c1 (stereo unspecified) | 16.6* | 3.0 | -17.6 | -0.9 | -38.7 | -14.0 | 3.3 | -4.3
COc1cccc(C(=O)/C=C/c2ccc(OCC#N)c(OC)c2)c1 | -3.6 | -3.0 | 15.8 | 0.0 | -11.0 | -11.1 | . | .
O=C(CCC(=O)c1ccccc1)NCCc1c[nH]c2ccccc12 | 93.5* | -1.4 | 7.7 | 0.0 | -292.6 | -4.5 | 2.1 | 89.1*
O=C(c1ccco1)N1CCN(C(=O)c2ccc(-c3cccc(C(F)(F)F)c3)o2)CC1 | 35.3* | -1.4 | 9.3 | 1.1 | -92.1 | . | 0.2 | 23.4*
